Assay results taken from PubChem BioAssay AID504941 (Broad Institute, 2011).
The whole screen tested about 1,200 compounds, of which about 170 (14%) were called active. How the calls were made is not given here. A selection follows. Results with a measured potency or affinity are listed apart.

Test: twin-arginine translocation blockade, bacterial reporter – cherry-pick, set 2, plate reader, dose response (AID 504941)
Conditions: E. coli Tat transport reporter; series mostly up to 38 µM

outcome, inactive:
COC(C(=O)Nc1ccnn1C1CCN(C(=O)c2ccc(C=O)cc2)CC1)c1ccccc1 (stereo unspecified), Cc1ccc(NC(=O)c2cccs2)cc1S(=O)(=O)Nc1cccc(Cl)c1, Cc1ccccc1-n1c(SCC(=O)N2CCOCC2)nc(O)c(Cc2ccccc2)c1=O, COCCn1c(=NC(=O)c2ccc3c(c2)OCCO3)sc2cc(S(N)(=O)=O)ccc21, CN1CCc2c(sc3nc(SCC(=O)N4CCOCC4)nc(N)c23)C1, COC(=O)C1(S(=O)(=O)C2(C(=O)OC)CCCC2)CCCC1, Cc1ccc(NCc2nnc3n2CCCCC3)c(C)c1, O=c1cc(O)nc[nH]1, CC1(C)CC(=O)C/C(=N\NC(=O)CCc2ccc(S(=O)(=O)N3CCOCC3)cc2)C1, COc1cccc(COC(=O)C2CC(=O)N(Cc3ccco3)C2)c1OC (stereo unspecified), CCc1ccc2c(CSc3nnnn3C)cc(=O)oc2c1, O=c1[nH]c(N2CCCCC2)nc2c1CCCC2, S=c1nc(-c2ccccc2Br)[nH][nH]1, CCOC(=O)N1CCN(c2ccc(C(=O)CC)cc2F)CC1, CN(C)c1nc(SCC#N)nc(N2CCOCC2)n1, CCCC(=O)NC1=C(C#N)C2(CCCC2)Cc2ccccc21, c1ccc(CC2=NCCN2)cc1, O=C(Nc1cccc(NC(=O)c2ccco2)c1)c1ccccc1, O=S(=O)(/N=C(/Nc1ccccc1)c1ccccc1)c1cccs1, N#Cc1ccccc1CSc1ccccn1, O=C1CCCN1Cc1ccccc1, COc1ccc(Cl)cc1S(=O)(=O)Nc1noc2ccccc12, Nc1ccccc1C(=O)NCC1(c2ccccc2)CCCC1, Cc1ccccc1Nc1nnc(C)c(=O)[nH]1, Cc1ccc(C(=O)N2CCCC(CCC(=O)NCc3ccc(F)c(F)c3)C2)cn1 (stereo unspecified), CCCc1cc(=O)oc2cc(OCC(=O)N(C)C)c(Cl)cc12, C#CCNC(=O)C1=C[C@H](c2csc3ccccc23)[C@@H](CCCO)[C@H](OCC)O1, COc1cc(OC)cc(C(=O)N(CN2CCCC2=O)c2ccccc2OC)c1, CCOCCCNC(=S)NCCNc1nc2ccc(C)cc2cc1C#N, Cc1ccsc1C1C(C#N)=C(N)OC2=C1C(=O)CC(C)C2 (stereo unspecified), CC(=O)N(Cc1ccc(F)cc1)c1cccc(C)c1C, Cc1ccc(NC(=O)C(c2ccc(Cl)cc2)N2CCCCC2)cc1 (stereo unspecified), Cc1cc(C)n2nc(SC(C)C(=O)N3CC(C)OC(C)C3)nc2n1 (stereo unspecified), Cc1cc(C(=O)N2CCN(c3ccccc3)CC2)no1, CC1=C(C#N)C(c2cn(-c3ccccc3)nc2-c2cccs2)C(C#N)=C(C)N1, Cc1nc2ncnn2c(C)c1CCC(=O)N1CCCCC1, CCNC(=O)OCC12CC3CC(CC(C3)C1)C2, CCOc1ccccc1NC(=O)NCc1ccc2c(c1)OCO2, O=C1CN(C(=O)COC(=O)c2cc(S(=O)(=O)N3CCOCC3)ccc2Cl)c2ccccc2N1, Cc1ccc(-c2n[nH]c3c2C(c2ccccc2)N(c2ccc(C(=O)O)cc2)C3=O)cc1 (stereo unspecified), COc1ccc(CN2CCN(C(=O)C3CCC(CNS(=O)(=O)c4ccccc4)CC3)CC2)c(OC)c1OC (stereo unspecified), Cc1nn(-c2ccccc2)c2nc3c(cc12)C(=O)CCC3, CC(=O)c1ccc(NC(=O)CSc2nc(N3CCOCC3)nc(N3CCOCC3)n2)cc1, COc1ccc(-n2c(Cc3cccn3C)nnc2SCC(=O)Nc2ccc(C(C)=O)cc2)cc1, Cc1ccc(-c2nc3ccccc3s2)cc1NC(=S)NC(=O)c1cccc2ccccc12, COc1ccc(-c2nc3ccccc3o2)cc1NC(=O)c1ccc(Br)o1, Cc1cc(NC(=O)C2CC2)ccc1NC(=O)c1cccs1, CC1=NN(c2ccccc2)C(=O)C1c1ccccc1 (stereo unspecified), O=C(NCCOC(=O)c1cccs1)c1cccnc1, CCOC(=O)CNC(=O)c1ccccc1, CCOC(=O)CNS(=O)(=O)Cc1ccccc1, Cc1cc2ncn(CCOc3ccccc3)c2cc1C, COc1ccc(/C=C(/NC(=O)c2cccc([N+](=O)[O-])c2)C(=O)O)cc1OC, CC(C)(C)OC(=O)N(CCc1ccccc1)Cc1cccc(OCc2cccc(NC(=O)/C=C/c3ccccc3)c2)c1, O=C(Nc1cccnc1Cl)c1noc2c1CCc1ccccc1-2, Cc1ccc(CN(C(=O)c2sc3ccccc3c2Cl)C2CCS(=O)(=O)C2)cc1 (stereo unspecified), COc1ccccc1-n1nc(C(=O)Nc2ccc3c(c2)OCO3)c2ccccc2c1=O, C=CCNC(=O)c1ccccc1NC(=O)Nc1ccccc1, COCCN(C(=S)Nc1c(C)cc(C)cc1C)C(C)c1cccnc1 (stereo unspecified), CCOCCCNC(=O)c1ccc(Cn2c(=S)[nH]c3c([nH]c4ccc(OC)cc43)c2=O)cc1, CCOC(=O)Cc1c[nH]c2ccc([N+](=O)[O-])cc12, O=C(/C=C/c1ccccc1)Nc1cc(S(=O)(=O)N2CCOCC2)ccc1N1CCCC1, COc1ccc(N=C2SC(C(=O)O)CC(=O)N2Cc2ccc(OC)c(OC)c2)cc1 (stereo unspecified), CNC(=O)C1CCN(S(=O)(=O)c2c(C)noc2/C=C/c2cccc(OC)c2)CC1, COc1cc(/C=N/NC(=O)c2ccccn2)ccc1OC(=O)c1ccc(Br)cc1, COc1ccc([N+](=O)[O-])cc1/C=N/NC(=O)Cc1ccccc1, C=CCNC(=S)Nc1cccc2[nH]ncc12, O=C(O)c1cn(-c2ccc(F)cc2)c2cc(N3CCNCC3)c(F)cc2c1=O, CN1C2CCC1CC(NS(=O)(=O)c1cc(Cl)c(Cl)cc1Cl)C2 (stereo unspecified), CCCCSc1nc2c(c(=O)[nH]c(=O)n2C)n1CCc1ccccc1, O=C(CCc1nc2ccccc2c(=O)[nH]1)OCC(=O)c1cccc(Cl)c1, COc1ccc(S(=O)(=O)N2CCOCC2)cc1NC(=O)c1ccc2c(c1)OCO2, CCOc1ccc(S(=O)(=O)N2CCCCC2)cc1NC(=O)CN1C(=O)NC(CC)(c2ccccc2)C1=O (stereo unspecified), Cc1c(C)c2c(C)nn(-c3ccccc3)c2[nH]c1=O, CC(C)(C)c1nn2cnnc2n(/N=C/c2cccc3ccccc23)c1=O, CCOC(=O)c1c(N/C=C(\C#N)c2nc(-c3ccc(OC(C)=O)cc3)cs2)sc2c1CCC2, CCc1nc2cc3sc(CC)nc3cc2s1, CC(C)c1ccc(NC(=O)c2snc3ccc(Cl)cc23)cc1, Cc1ccc(C(=O)Nc2nc(C)c(C(=O)Nc3ccc4c(c3)CCC4)s2)cc1, Cc1ccc[n+](CC(=O)c2cc3ccccc3oc2=O)c1, Cc1nc2scc(-c3ccccc3)c2c(=O)n1/N=C/c1ccco1, Cc1ccc(-n2c3nc(=O)[nH]c(=O)c-3cc3c(C)nn(-c4ccccc4)c32)c(C)c1, COc1ccc(-c2noc(CSc3nnc(-c4ccncc4)n3-c3ccc(F)cc3)n2)cc1OC, CCCCc1c(O)nc(SCC(=O)c2ccccc2)[nH]c1=O, CCN(CC)CCCn1c(C)cc2c(c1=O)C(c1cccc(Cl)c1)C(C#N)=C(N)O2 (stereo unspecified), Cc1cc(Cl)ccc1NC(=O)CN1CCCC1, Cc1ccc(NC(=O)CN2CCN(c3ccccn3)CC2)c(Cl)c1, O=C(CCCn1c(=O)[nH]c2ccsc2c1=O)N1CCCCC1, CC(C)OC(=O)Cn1c(=O)oc2ccccc21, O=C(C1CC(=O)N(C2CCCC2)C1)N1CCN(c2ccc(F)cc2)CC1 (stereo unspecified), Nc1nc2ccc([N+](=O)[O-])c(N)c2s1, CCCn1c(=N)c(S(=O)(=O)c2ccc(F)cc2)cc2c(=O)n3cccc(C)c3nc21, CC(C)c1cc(C(N)=O)c(NC(=O)c2cccc(COc3ccc(Cl)cc3)c2)s1, CCn1nc(-c2ccccc2)c2nc3ccccc3nc21, C=C1CSc2nc(=O)c3c4c(sc3n21)CCCC4, COc1ccc(C(CNC(=O)c2cc(SC)ccc2Cl)N(C)C)cc1 (stereo unspecified), O=c1/c(=C/c2ccc(O)c([N+](=O)[O-])c2)sc2nc3ccccc3n12, CCn1cc(C(=O)O)c(=O)c2cc(F)c(N3CCN(C(=S)NC(=O)c4ccc(F)c(F)c4)CC3)cc21, Cc1ccnc(NC(c2cccnc2)c2ccc3cccnc3c2O)c1 (stereo unspecified), Oc1c(Br)cc(C2N=C(c3ccccc3)NO2)cc1Br (stereo unspecified), CCOC(=O)C1(c2nc(N)cs2)COC(=O)C1 (stereo unspecified), COc1ccccc1-c1ccc(=O)n(CC(=O)Nc2ccc(C(=O)N3CCCC3)cc2)n1, Nc1nc(NCC2CCCO2)nc(Nc2cccc(Cl)c2)c1[N+](=O)[O-] (stereo unspecified), O=C(c1ccccc1)N1CCN(c2nc3ccc([N+](=O)[O-])cc3s2)CC1, COc1ccc(CNC(=O)Cn2nnc(-c3ccc(NC(=O)C4CCCCC4)cc3)n2)cc1, O=C(NCc1cccs1)Nc1cccc(Cl)c1, Cc1ccc(NC(=O)c2ncn(CCCNCc3ccccn3)n2)cc1C, COc1ccc(CCNC(=O)CN2CCOc3ccccc32)cc1OC, COc1ccc(N2CCN(C3CC(=O)N(c4ccc5c(c4)OCCO5)C3=O)CC2)cc1 (stereo unspecified), Cc1ccc(O)c(C(=O)c2coc(=N)c(C(=O)NC(C)C)c2)c1, C=CCNc1ccccc1S(=O)(=O)NCc1ccccc1
